Measured values published in PubChem BioAssay (NCATS).
Where “and” joins values, the source holds several entries; their conditions need not be identical. Equal entries are not always repeated. Results filed as inconclusive are left out. Entries that show only a call come without a potency. Some compounds were tested as several samples or in several runs, with calls that do not always agree. Calls of active or inactive are those of the source. Unless noted, the call rests on the fitted dose curve.

Tests used:
[1] = Primary qHTS for Huh7 cytotoxicity: counterscreen for inhibitors of MERS-S pseudotyped particle cell entry (AID 1479147); conditions: outcome: dose series up to 57.1 µM unless noted
[2] = Primary qHTS for Vero E6 cytotoxicity: counterscreen for inhibitors of SARS-S pseudo-typed particle cell entry (AID 1479150); conditions: outcome: dose series up to 57.1 µM unless noted
[3] = Cytotoxicity counterscreen for inhibitors of SARS-CoV-2 cell entry (AID 1645845); conditions: outcome: dose series up to 57.1 µM unless noted; further: nearly all actives have a fitted effect of over 50% in size; further: potency means the concentration at half of the fitted maximal effect
Outline: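 Counterscreen run in the same HEK293-ACE2 line as the pseudotyped-particle entry assay, without particles. Viability after 48 h at 37 C was read as ATP luminescence, scaled between cell-containing and cell-free wells.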

[4] = Primary qHTS to identify inhibitors of SARS-CoV-2 cell entry (AID 1645846); conditions: SARS-CoV-2 pseudovirus cell entry assay, luminescence; activity change, negative = inhibition: at 57.1 µM (top of the series) unless noted; further: nearly all actives have a fitted effect of over 45% in size; further: potency means the concentration at half of the fitted maximal effect
Outline: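 Using luciferase-reporting pseudoviruses carrying Wuhan-Hu-1 spike, the screen tracks entry into stably ACE2-expressing cells over 48 hr. Activity is expressed relative to spike particles versus particles lacking any fusion protein.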

[5] = Confirmatory qHTS to identify inhibitors of SARS-CoV-2 cell entry (AID 1645844); further: potency means the concentration at half of the fitted maximal effect; nearly all actives have a fitted effect of over 45% in size
Outline: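 HEK293-ACE2, overnight seeding; cpd 1 h, 37C/5% CO2; + SARS-CoV-2-S MLV PP (Wuhan-Hu-1, ΔC19); 48 h; Bright-Glo luminescence. Data normalised to S PP and bald PP wells.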

[6] = VSVG counterscreen qHTS to identify inhibitors of SARS-CoV-2 cell entry (AID 1645847); further: nearly all actives have a fitted effect of over 65% in size; further: potency means the concentration at half of the fitted maximal effect
Outline: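 Entry of VSV-G pseudotyped particles into human ACE2-expressing HEK293 cells was measured by luciferase luminescence 48 h after infection, with compound added 1 h beforehand.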

[7] = qHTS Assay for Identifying Gametocytocidal Compounds (AID 743244; active means well fitted curve in the direction sought with a large enough effect; an effect the other way counts as inactive or inconclusive; further: potency means the concentration at half of the fitted maximal effect); conditions: P. falciparum 3D7 stage III-V gametocytes, alamarBlue, 72 h
Outline: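 In this qHTS viability screen, late-stage 3D7 gametocytes are incubated with compound for 72 h, then with alamarBlue for 24 h; reduced resorufin fluorescence marks killing.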

[8] = Confirmatory qHTS for activators (rescue) of SARS-CoV-2 Cytopathic Effect (CPE) (AID 1508606); further: nearly all actives have a fitted effect of over 70% in size; further: potency means the concentration at half of the fitted maximal effect
[9] = molecular target: Glutathione peroxidase 1 (Homo sapiens) (UniProt P07203); test: Primary qHTS Assay for Inhibitors of Recombinant Selenoprotein Glutathione Peroxidase 1 (GPX1) (AID 1845191; active means well fitted curve in the direction sought with a large enough effect; an effect the other way counts as inactive or inconclusive; further: nearly all actives have a fitted effect of over 65% in size)
Glutathione peroxidase 1 (Homo sapiens), sequence (P07203 whole entry, looked up): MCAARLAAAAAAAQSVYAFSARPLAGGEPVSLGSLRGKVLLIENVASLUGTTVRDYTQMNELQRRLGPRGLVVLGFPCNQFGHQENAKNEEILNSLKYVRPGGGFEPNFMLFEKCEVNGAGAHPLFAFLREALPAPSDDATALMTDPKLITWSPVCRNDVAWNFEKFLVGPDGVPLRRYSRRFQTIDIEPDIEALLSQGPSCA
Outline: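 GR-coupled readout: NADPH consumption tracked by fluorescence, ex 340/em 450 nm, at t=0 and after 15 min at RT. Final mix 10 nM GPX1, 1 mM GSH, 0.5 mM CHP, 0.5 mM NADPH, 100 nM GR, 0.01% BSA, following 30 min enzyme–compound preincubation.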

[10] = Confirmatory qHTS for VERO E6 Cytotoxicity Assay: Counterscreen for SARS-CoV-2 CPE Assay (AID 1508605); further: nearly all actives have a fitted effect of over 60% in size; further: potency means the concentration at half of the fitted maximal effect

Structure (SMILES): CCCCCCCCCC(=O)OCCN1CCN(CCCN2c3ccccc3Sc3ccc(C(F)(F)F)cc32)CC1
- Potency [1]: inactive
- Potency [2]: inactive
- Potency [3]: inactive

Structure (SMILES): O=C(CCCN1CCC(C(=O)c2ccc(F)cc2)CC1)c1ccc(F)cc1
- Potency [1]: inactive
- Potency [2]: inactive
- Potency [3]: inactive

Structure (SMILES): COc1cc2[nH]c(C)c(CCN3CCN(c4ccccc4)CC3)c2cc1OC
- Potency [1]: inactive
- Potency [2]: inactive
- Potency [3]: inactive
- activity change, negative = inhibition [4]: -39.8%

Structure (SMILES): OC(CCN1CCCCC1)(c1ccccc1)C1CCCC1 (stereo not given)
- Potency [1]: inactive
- Potency [2]: inactive
- Potency [3]: inactive

Structure (SMILES): CCCCCCC(COC(=O)c1cccnc1)(COC(=O)c1cccnc1)COC(=O)c1cccnc1
- Potency [1]: inactive
- Potency [2]: inactive
- Potency [3]: inactive
- activity change, negative = inhibition [4]: -17.5%

Structure (SMILES): CCCCCCCCCC(=O)OCCN1CCN(CC/C=C2\c3ccccc3Sc3ccc(C(F)(F)F)cc32)CC1
- Potency [1]: inactive
- Potency [2]: inactive
- Potency [3]: inactive

Structure (SMILES): CCCCCCCC(=O)N[C@H](CN1CCCC1)[C@H](O)c1ccc2c(c1)OCCO2
- Potency [1]: inactive
- Potency [2]: inactive
- Potency [3]: inactive

Structure (SMILES): O=C1[C@@H]2[C@H]3CC[C@H](C3)[C@@H]2C(=O)N1C[C@@H]1CCCC[C@H]1CN1CCN(c2nsc3ccccc23)CC1
- Potency [1]: inactive
- Potency [2]: inactive
- Potency [5]: 12.1 µM (active)
- Potency [3]: inactive
- Potency [4]: 31.6 µM (active)
- Potency [6]: 3.04 µM (active)

Structure (SMILES): CCCN1C[C@H](C)[C@@H](O)[C@](C)(O)[C@@H](CC)OC(=O)[C@H](C)[C@@H](O[C@H]2C[C@@](C)(OC)[C@@H](O)[C@H](C)O2)C(C)[C@@H](O[C@@H]2O[C@H](C)C[C@H](N(C)C)[C@H]2O)[C@](C)(O)C[C@H]1C (stereo not given in full)
- Potency [1]: inactive
- Potency [2]: inactive
- Potency [5]: 21.5 µM (active)
- Potency [3]: inactive
- Potency [4]: 11.2 µM (active)
- Potency [6]: inactive

Structure (SMILES): O=C(O)c1ccc2nc(-c3cc(Cl)cc(Cl)c3)oc2c1
- Potency [1]: inactive
- Potency [2]: inactive
- Potency [3]: inactive
- Potency [4]: inactive

Structure (SMILES): [2H]C([2H])([2H])C(O)([C@@H](C)/C=C/[C@@H](C)[C@H]1CC[C@H]2/C(=C/C=C3C[C@@H](O)C[C@H](O)C3)CCC[C@]12C)C([2H])([2H])[2H]
- Potency [1]: inactive
- Potency [2]: inactive
- Potency [5]: 6.81 µM (active)
- Potency [3]: inactive
- Potency [6]: 3.83 µM (active)

Structure (SMILES): CCCCCCCCCC(=O)NO
- Potency [1]: inactive
- Potency [2]: inactive
- Potency [3]: inactive

Structure (SMILES): CO[C@H]1/C=C\O[C@@]2(C)Oc3c(C)c(O)c4c(O)c(c5c(c4c3C2=O)=NC2(CCN(CC(C)C)CC2)N=5)NC(=O)/C(C)=C\C=C/[C@H](C)[C@H](O)[C@@H](C)[C@@H](O)[C@@H](C)[C@H](OC(C)=O)[C@@H]1C
- Potency [1]: inactive
- Potency [2]: inactive
- Potency [3]: inactive
- activity change, negative = inhibition [4]: -26.3%

Structure (SMILES): Cc1cc(-n2c(=O)[nH]c(=O)n(C)c2=O)ccc1Oc1ccc(SC(F)(F)F)cc1
- Potency [1]: inactive
- Potency [2]: inactive
- Potency [3]: inactive

Structure (SMILES): CCCCC(=O)OCC(=O)[C@]1(O)Cc2c(O)c3c(c(O)c2[C@@H](O[C@H]2C[C@H](NC(=O)C(F)(F)F)[C@H](O)[C@H](C)O2)C1)C(=O)c1c(OC)cccc1C3=O
- Potency [7]: 7.08 µM (active)

Structure (SMILES): CC[C@@H](C(=O)O)[C@@H]1O[C@@H]([C@@H](C)[C@H](O)[C@H](C)C(=O)[C@H](CC)[C@H]2O[C@]3(C=C[C@@H](O)[C@]4(CC[C@@](C)([C@H]5CC[C@](O)(CC)[C@H](C)O5)O4)O3)[C@H](C)C[C@@H]2C)[C@@H](C)C[C@@H]1C
- Potency [7]: 0.316 µM (active)

Structure (SMILES): COc1ccc2c(c1)N(C[C@H](C)CN(C)C)c1ccccc1S2
- Potency [8]: 10 µM (active)

Structure (SMILES): COc1cc(N2CCC(N3CCN(C)CC3)CC2)ccc1Nc1ncc(Cl)c(Nc2ccccc2P(C)(C)=O)n1
- Potency [5]: 4.82 µM (active)

Structure (SMILES): CC1CCCC(O)CCCCCc2cc(O)cc(O)c2C(=O)O1 (stereo not given)
- Potency [9]: inactive

Structure (SMILES): COc1ccccc1N1CCN(CC[C@@](C)(C(=O)C2CCCCC2)c2ccccc2)CC1
- Potency [10]: inactive
- Potency [8]: 10 µM (active)

Structure (SMILES): CCC(C)C(=O)OC1C(C)C2(O)C(C=C(CO)CC3(O)C(=O)C(C)=CC32)C2C(C)(C)C12OC(=O)C(C)C (stereo not given)
- Potency [10]: inactive
- Potency [8]: inactive

Structure (SMILES): Cc1cc2cc(Oc3ccnc(Nc4cccc(CS(=O)(=O)NCCN(C)C)c4)n3)ccc2[nH]1
- Potency [10]: 11.2 µM (active)
- Potency [8]: inactive
- Potency [4]: 35.5 µM (active)

Structure (SMILES): Cc1ncc(NC(=O)c2ccc(CN3CCN(C)CC3)c(C(F)(F)F)c2)cc1Nc1nccc(-c2cccnc2)n1
- Potency [10]: inactive
- Potency [8]: 10 µM (active)
- Potency [3]: inactive

Structure (SMILES): Cc1cccc(/C=N/Nc2cc(N3CCOCC3)nc(OCCc3ccccn3)n2)c1
- activity change, negative = cytotoxic [10]: -20.4% [at 1.7 µM] (inactive)
- Potency [8]: 0.0142 µM (active)
- Potency [5]: 0.0764 µM (active)
- activity change, negative = inhibition [4]: -96.7%
- Potency [6]: 7.64 µM (active)

Structure (SMILES): CCCCNc1ncc2c(-c3ccc(CN4CCN(C)CC4)cc3)cn(C3CCC(O)CC3)c2n1 (stereo not given)
- Potency [10]: 3.16 µM (active)
- Potency [8]: inactive
- Potency [3]: inactive and 25.1 µM (active)
- Potency [4]: 14.1 µM (active)

Structure (SMILES): COc1ccc(NC(=O)c2ccc(-c3ccc(-c4nnc(C)o4)cc3C)cc2)cc1N1CCN(C)CC1
- Potency [10]: inactive
- Potency [8]: 6.31 µM (active)

Structure (SMILES): O=C(NCc1ccccc1)[C@H](Cc1ccccc1)NC(=O)[C@H]1O[C@@H]1C(=O)NCCc1ccc(O)cc1
- Potency [10]: inactive
- Potency [8]: 0.141 µM (active)
- Potency [3]: inactive

Structure (SMILES): COc1ccc(NS(=O)(=O)c2sc3ccc(Cl)cc3c2C)cc1N1CCNCC1
- Potency [10]: inactive
- Potency [8]: 10 µM (active)

Structure (SMILES): Cc1cnc(NC(=O)c2cc(S(=O)(=O)N(C)C)ccc2N2CCCC2)s1
- Potency [10]: inactive
- Potency [8]: 2.82 µM (active)

Structure (SMILES): O=C1c2ccccc2-c2nc3nnnn3nc21 (tested in a mixture with another compound)
- Potency [10]: 1.12 µM (active)
- Potency [8]: inactive

Structure (SMILES): CC#C[C@@H](CC(=O)O)c1ccc(OCc2cccc(-c3ccc(C(F)(F)F)cc3)c2)cc1
- Potency [10]: inactive
- Potency [8]: 11.2 µM (active)
- Potency [3]: inactive

Structure (SMILES): CN(C)CCN(Cc1ccccc1)C(=O)c1cc(-c2ccc(F)cc2)n2nc(C(C)(C)C)cc2n1
- Potency [10]: inactive
- Potency [8]: inactive

Structure (SMILES): Fc1ccc2c(CCNCc3cccc(OCC(F)(F)C(F)F)c3)c[nH]c2c1
- Potency [10]: inactive
- Potency [8]: 10 µM (active)

Structure (SMILES): CCCC[C@@H](C=O)NC(=O)[C@H](CC(C)C)NC(=O)OCc1ccccc1
- Potency [10]: inactive
- Potency [8]: 0.355 µM (active)
- Potency [3]: inactive
- activity change, negative = inhibition [4]: -89.9%
